The values below come from PubChem BioAssay AID2061323 (National Center for Advancing Translational Sciences (NCATS), 2025).

Records with an inconclusive call do not appear. Active and inactive are the calls of the source. The call rests on the fitted dose curve; in most records, active means well fitted inhibition curve with a large enough effect; inconclusive means small, poorly fitted or top-dose-only effect; inactive means flat fitted curve, though single readings scatter.

The nature of this experiment: Identification of antibody-drug conjugate (ADC) payloads which are substrates of ATP-binding cassette drug efflux transporters: ABCG2-HEK293-R5 cell line. To be noted: ABCG2-HEK293-R5 viability, CellTiter-Glo ATP luminescence, 48 h. The source says: Antibody-drug conjugates (ADCs) feature an antibody recognizing a specific protein joined to a potent toxic payload. Numerous antibody-drug conjugates have received FDA approval; however, clinical resistance arises. Resistance mechanisms include decreased expression or mutation of the antibody target, impaired payload release, or increased expression of ATP-binding cassette (ABC) efflux transporters associated with multidrug resistance. We therefore sought to characterize the interaction of ABC multidrug transporters with ADC payloads. We performed a high-throughput screen with 27 common ADC payloads using cells lines expressing ABC transporters P-glycoprotein (P-gp, encoded by ABCB1) or ABCG2 (encoded by ABCG2). Confirmatory assays were also performed using cells transfected to express P-gp, ABCG2, or MRP1 (encoded by ABCC1). Several commonly used ADC payloads were substrates of P-gp, including calicheamicin gamma1, monomethyl auristatin E, DM1, and DM4. All the pyrrolobenzodiazepines tested - SJG136, SGD-1882, SG2057, and SG3199 - were substrates of P-gp, ABCG2, and MRP1. […] These findings highlight the risk of transporter-mediated resistance with certain ADC payloads and underscore the importance of selecting payloads that evade ABC transporter recognition in future ADC development.
HEK-293 cells were transfected with empty vector (pcDNA) or vector containing the human ABCB1 (MDR-19), ABCG2 (R-5), or ABCC1 gene (MRP1) and were maintained in EMEM with 2 mg/mL G418 added to maintain transporter expression. The HeLa derivative KB-3-1 and the P-gp overexpressing KB-8-5-11 subline were maintained in DMEM; KB-8-5-11 additionally received 100 ng/mL colchicine. H460 parental cells were obtained from the Division of Cancer Treatment and Diagnosis Tumor Repository, National Cancer Institute at Frederick, MD and were cultured in RPMI. The ABCG2 expressing subline H460 MX20 was generated by selecting H460 cells in 20 nM mitoxantrone. Media in all cases was supplemented with 10% FBS and 1% penicillin-streptomycin. We explored 27 common ADC payloads, in two orthogonal, paired cell line sets-a drug selected and transfected set for each transporter--to identify substrates of the ABC transporters P-gp and ABCG2. Compounds were sourced from Levena Biopharma (San Diego, CA), Selleck Chem (Houston, TX), ChemieTek (Indianapolis, IN), or Microsource Discovery Systems (Gaylordsville, CT). Screening was performed as previously described. Briefly, cells were plated at a density of 500 cells/well in 1536 well plates with compounds added using a 1536-head pin tool (Kalypsys, San Diego CA). Cells were incubated with cytotoxic drugs and processed with CellTiter Glo reagent (Promega, Madison, WI) to determine viability after 48 hours. […]
A general note: ATP-based viability assays read luminescence as a measure of living cells.

Take `CC[C@@]1(O)C(=O)OCc2c1cc1n(c2=O)Cc2cc3ccccc3nc2-1`: the Potency was 0.0134 µM (active).

On to `CC[C@H](C)[C@@H]([C@@H](CC(=O)N1CCC[C@H]1[C@H](OC)[C@@H](C)C(=O)N[C@H](C)[C@@H](O)c1ccccc1)OC)N(C)C(=O)[C@@H](NC(=O)[C@H](C(C)C)N(C)C)C(C)C`, for which the Potency is 0.0084 µM (active).

In the case of `COc1cc2cc(C(=O)N3C[C@@H](CCl)c4c3cc(O)c3ccccc43)[nH]c2c(OC)c1OC`, the Potency was 0.0212 µM (active).

In the case of `COc1cc2cc(c1Cl)N(C)C(=O)C[C@H](OC(=O)[C@H](C)N(C)C(=O)CCC(C)(C)S)[C@]1(C)OC1[C@H](C)C1C[C@@](O)(NC(=O)O1)[C@H](OC)/C=C/C=C(\C)C2` (some centres undefined), the Potency is 0.0024 µM (active).
